Out of some 5,500 compounds screened, about 2,000 (36%) were called active. About 18% were inconclusive and are not listed. Cut-off read from the data, not from the text of the source: active = normalized growth mostly below about 0.91 (no sharp cut-off); inconclusive = no clear call, values can overlap the other calls; inactive = mostly above about 0.92. The list shows a part of the results.
Assay: chemical genetic growth profiling, strain panel (AID 1159580);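 note: tested at 20 µM; growth read once vehicle control cultures reached saturation at 30 °C; 1 = growth at the plate median or of vehicle wells; lower values mean less growth of the strain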
Conditions: S. cerevisiae deletion strains, growth OD

Measured: normalized growth

COC(=O)c1c(C)cc(O)cc1O
inactive: locus YAL021C, strain ccr4, stronger effect = lower value 1.02 | locus YAL026C, strain drs2, stronger effect = lower value 1 | locus YAL030W, strain snc1, stronger effect = lower value 1 | locus YBL061C, strain skt5, stronger effect = lower value 1.02 | locus YBR009C, strain hhf1, stronger effect = lower value 1 | locus YBR023C, strain chs3, stronger effect = lower value 1.01 | locus YBR171W, strain sec66, stronger effect = lower value 1 | locus YBR231C, strain swc5, stronger effect = lower value 1.01 | locus YBR279W, strain paf1, stronger effect = lower value 1.02 | locus YCL011C, strain gbp2, stronger effect = lower value 1.01 | locus YCL016C, strain dcc1, stronger effect = lower value 1.01 | locus YCL061C, strain MRC1, stronger effect = lower value 1.01 | locus YCL069W, strain vba3, stronger effect = lower value 0.999 | locus YCR088W, strain abp1, stronger effect = lower value 0.994 | locus YDL005C, strain med2, stronger effect = lower value 1.01 | locus YDL040C, strain nat1, stronger effect = lower value 1 | locus YDR001C, strain nth1, stronger effect = lower value 0.998 | locus YDR069C, strain doa4, stronger effect = lower value 1.01 | locus YDR137W, strain rgp1, stronger effect = lower value 1 | locus YDR159W, strain sac3, stronger effect = lower value 1.02 | locus YDR195W, strain ref2 1.05 | locus YDR297W, strain sur2, stronger effect = lower value 1.01 | locus YDR334W, strain swr1, stronger effect = lower value 1.01 | locus YDR335W, strain msn5, stronger effect = lower value 1.01 | locus YDR392W, strain spt3, stronger effect = lower value 0.978 | locus YEL003W, strain gim4, stronger effect = lower value 1.01 | locus YEL037C, strain rad23, stronger effect = lower value 1.01 | locus YEL061C, strain CIN8 (second series), stronger effect = lower value 1.01 | locus YER015W, strain faa2, stronger effect = lower value 1 | locus YER016W, strain bim1, stronger effect = lower value 1.01 | locus YER111C, strain swi4, stronger effect = lower value 1.03 | locus YER155C, strain BEM2 (second series), stronger effect = lower value 0.995 | locus YFR010W, strain ubp6, stronger effect = lower value 1.02 | locus YGL167C, strain pmr1, stronger effect = lower value 1.01 | locus YGL173C, strain kem1, stronger effect = lower value 1.02 | locus YGL227W, strain vid30, stronger effect = lower value 1 | locus YGL240W, strain doc1, stronger effect = lower value 1 | locus YGL253W, strain hxk2, stronger effect = lower value 1.01 | locus YHR013C, strain ard1, stronger effect = lower value 1.03 | locus YHR027C, strain rpn1, stronger effect = lower value 1.02 | locus YHR030C, strain SLT2, stronger effect = lower value 0.994 | locus YHR079C, strain IRE1, stronger effect = lower value 0.996 | locus YHR142W, strain chs7, stronger effect = lower value 1 | locus YJL092W, strain hpr5, stronger effect = lower value 0.998 | locus YJL095W, strain BCK1 (second series), stronger effect = lower value 1 | locus YJL095W, strain BCK1, stronger effect = lower value 0.984 | locus YJL115W, strain asf1, stronger effect = lower value 1.01 | locus YJL129C, strain trk1, stronger effect = lower value 1 | locus YJL154C, strain vps35, stronger effect = lower value 1.01 | locus YJL164C, strain tpk1, stronger effect = lower value 1.01 | locus YJL166W, strain qcr8, stronger effect = lower value 0.998 | locus YJL187C, strain SWE1, stronger effect = lower value 1.01 | locus YJR066W, strain TOR1, stronger effect = lower value 0.948 | locus YKL160W, strain elf1, stronger effect = lower value 1 | locus YKR026C, strain gcn3, stronger effect = lower value 1 | locus YKR091W, strain srl3, stronger effect = lower value 1.01 | locus YLL001W, strain dnm1, stronger effect = lower value 1.02 | locus YLL026W, stronger effect = lower value 0.996 | locus YLL041C, strain sdh2, stronger effect = lower value 1.01 | locus YLR027C, strain aat2, stronger effect = lower value 1.01 | locus YLR113W, strain HOG1, stronger effect = lower value 1.03 | locus YLR221C, strain rsa3, stronger effect = lower value 0.999 | locus YLR258W, strain gsy2, stronger effect = lower value 1.01 | locus YLR262C, strain YPT6 (second series), stronger effect = lower value 0.985 | locus YLR320W, strain mms22, stronger effect = lower value 1.01 | locus YLR342W, strain FKS1, stronger effect = lower value 1.01 | locus YLR357W, strain rsc2, stronger effect = lower value 1.03 | locus YLR370C, strain arc18, stronger effect = lower value 0.992 | locus YLR384C, strain iki3, stronger effect = lower value 1.01 | locus YML120C, strain ndi1, stronger effect = lower value 0.993 | locus YMR058W, strain fet3, stronger effect = lower value 1.01 | locus YMR125W, strain sto1, stronger effect = lower value 1.02 | locus YMR129W, stronger effect = lower value 1.01 | locus YMR205C, strain PFK2, stronger effect = lower value 1.01 | locus YMR231W, strain pep5, stronger effect = lower value 1.01 | locus YNL071W, strain lat1, stronger effect = lower value 0.987 | locus YNL183C, strain NPR1, stronger effect = lower value 0.917 | locus YNL209W, strain ssb2, stronger effect = lower value 1.01 | locus YNL248C, strain rpa49, stronger effect = lower value 1.01 | locus YNL322C, strain KRE1 (second series), stronger effect = lower value 1 | locus YNR049C, strain mso1, stronger effect = lower value 1 | locus YOR001W, strain rrp6, stronger effect = lower value 1 | locus YOR070C, strain gyp1, stronger effect = lower value 1 | locus YOR080W, strain dia2, stronger effect = lower value 1.01 | locus YOR083W, strain WHI5, stronger effect = lower value 1.01 | locus YOR106W, strain vam3, stronger effect = lower value 0.999 | locus YOR231W, strain MKK1, stronger effect = lower value 0.987 | locus YOR265W, strain rbl2, stronger effect = lower value 0.999 | locus YOR270C, strain vph1, stronger effect = lower value 0.961 | locus YOR290C, strain snf2, stronger effect = lower value 1.01 | locus YPL051W, strain arl3, stronger effect = lower value 1 | locus YPL078C, strain atp4, stronger effect = lower value 0.999 | locus YPL106C, strain sse1, stronger effect = lower value 0.982 | locus YPL240C, strain hsp82, stronger effect = lower value 0.996 | locus YPL256C, strain CLN2, stronger effect = lower value 1.01
